Source: PubChem BioAssay AID1159580 (chemical genetic matrix, 2015)
Values joined by “and” are separate entries in the source; they are usually repeats but may differ in a detail not shown here. Identical values can stand only once. About 2,000 (36%) of roughly 5,500 compounds were called active. Not shown: some 18% with an inconclusive outcome. Cut-off read from the data, not from the text of the source: active = normalized growth mostly below about 0.91 (no sharp cut-off); inconclusive = no clear call, values can overlap the other calls; inactive = mostly above about 0.92. Some of the results follow.

Experiment: chemical genetic growth profiling, strain panel (AID 1159580);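 note: tested at 20 µM; growth read once vehicle control cultures reached saturation at 30 °C; 1 = growth at the plate median or of vehicle wells; lower values mean less growth of the strain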
Settings: S. cerevisiae deletion strains, growth OD
[1] = locus YHR030C, strain SLT2, active compounds read low
[2] = locus YHR079C, strain IRE1, active compounds read low
[3] = locus YJL095W, strain BCK1, active compounds read low
[4] = locus YJR066W, strain TOR1, active compounds read low
[5] = locus YLR113W, strain HOG1, active compounds read low
[6] = locus YNL183C, strain NPR1, active compounds read low
[7] = locus YOR231W, strain MKK1, active compounds read low
[8] = locus YPL256C, strain CLN2, active compounds read low

Measured: normalized growth

C=C(C)[C@@H]1CC[C@]2(CO)CC[C@]3(C)[C@H](CCC4[C@@]5(C)CC[C@H](O)C(C)(C)C5CC[C@]43C)C12 (some centres not stated)
inactive: locus YAL021C, strain ccr4, active compounds read low 1.02 | locus YAL026C, strain drs2, active compounds read low 1.01 | locus YAL030W, strain snc1, active compounds read low 1.01 | locus YBL061C, strain skt5, active compounds read low 1.02 | locus YBR009C, strain hhf1, active compounds read low 1.01 | locus YBR021W, strain FUR4, active compounds read low 0.984 | locus YBR023C, strain chs3, active compounds read low 1.01 | locus YBR171W, strain sec66, active compounds read low 1.02 | locus YBR229C, strain ROT2, active compounds read low 0.995 | locus YBR231C, strain swc5, active compounds read low 1.01 | locus YBR279W, strain paf1, active compounds read low 1.01 | locus YCL011C, strain gbp2, active compounds read low 1.01 | locus YCL016C, strain dcc1, active compounds read low 1.01 | locus YCL029C, strain bik1, active compounds read low 0.979 | locus YCL061C, strain MRC1, active compounds read low 1.01 | locus YCL069W, strain vba3, active compounds read low 1.01 | locus YCR088W, strain abp1, active compounds read low 1.01 | locus YDL005C, strain med2, active compounds read low 1 | locus YDL035C, strain GPR1, active compounds read low 1.02 | locus YDL040C, strain nat1, active compounds read low 1.01 | locus YDL074C, strain BRE1, active compounds read low 1.01 | locus YDL101C, strain DUN1, active compounds read low 0.991 | locus YDL185W, strain tfp1, active compounds read low 0.977 | locus YDL192W, strain arf1, active compounds read low 0.997 | locus YDR001C, strain nth1, active compounds read low 1 | locus YDR069C, strain doa4, active compounds read low 1 | locus YDR101C, strain arx1, active compounds read low 0.977 | locus YDR137W, strain rgp1, active compounds read low 1.01 | locus YDR159W, strain sac3, active compounds read low 1.01 | locus YDR162C, strain NBP2, active compounds read low 1.02 | locus YDR195W, strain ref2 0.972 | locus YDR297W, strain sur2, active compounds read low 1.01 | locus YDR318W, strain mcm21, active compounds read low 1.02 | locus YDR334W, strain swr1, active compounds read low 0.996 | locus YDR335W, strain msn5, active compounds read low 1 | locus YDR388W, active compounds read low 1.01 | locus YDR392W, strain spt3, active compounds read low 0.925 | locus YDR502C, strain sam2, active compounds read low 0.997 | locus YEL003W, strain gim4, active compounds read low 1 | locus YEL037C, strain rad23, active compounds read low 0.977 | locus YEL061C, strain CIN8 (second series), active compounds read low 1 | locus YEL061C, strain CIN8, active compounds read low 1.02 | locus YER015W, strain faa2, active compounds read low 0.996 | locus YER016W, strain bim1, active compounds read low 1.01 | locus YER110C, active compounds read low 0.99 | locus YER111C, strain swi4, active compounds read low 1.01 | locus YER155C, strain BEM2 (second series), active compounds read low 0.984 | locus YER155C, strain BEM2, active compounds read low 0.992 | locus YER167W, strain BCK2, active compounds read low 1 | locus YFR010W, strain ubp6, active compounds read low 0.999 | locus YGL078C, strain dbp3, active compounds read low 0.989 | locus YGL086W, strain mad1, active compounds read low 0.973 | locus YGL167C, strain pmr1, active compounds read low 1.01 | locus YGL173C, strain kem1, active compounds read low 1.01 | locus YGL227W, strain vid30, active compounds read low 1.02 | locus YGL240W, strain doc1, active compounds read low 1.01 | locus YGL248W, strain PDE1, active compounds read low 1 | locus YGL253W, strain hxk2, active compounds read low 1.04 | locus YGR135W, strain pre9, active compounds read low 1.01 | locus YGR252W, strain gcn5, active compounds read low 1.05 | locus YHR013C, strain ard1, active compounds read low 1.03 | locus YHR027C, strain rpn1, active compounds read low 1 | [1] 0.995 and 0.997 | locus YHR079C, strain IRE1 (second series), active compounds read low 0.992 | [2] 0.998 | locus YHR094C, strain hxt1, active compounds read low 1 | locus YHR129C, strain ARP1, active compounds read low 0.949 | locus YHR142W, strain chs7, active compounds read low 1.06 | locus YHR200W, strain rpn10, active compounds read low 0.998 | locus YIL066C, strain RNR3, active compounds read low 0.993 | locus YIL073C, strain SPO22, active compounds read low 1.01 | locus YIL125W, strain kgd1, active compounds read low 0.986 | locus YIR030C, strain dcg1, active compounds read low 0.989 | locus YJL092W, strain hpr5, active compounds read low 1.01 | locus YJL095W, strain BCK1 (second series), active compounds read low 1.01 | [3] 1.02 and 0.982 | locus YJL115W, strain asf1, active compounds read low 1.01 | locus YJL129C, strain trk1, active compounds read low 1.03 | locus YJL134W, strain LCB3, active compounds read low 0.992 | locus YJL154C, strain vps35, active compounds read low 0.998 | locus YJL164C, strain tpk1, active compounds read low 1.01 | locus YJL166W, strain qcr8, active compounds read low 1.01 | locus YJL168C, strain set2, active compounds read low 0.994 | locus YJL187C, strain SWE1 (second series), active compounds read low 0.996 | locus YJL187C, strain SWE1, active compounds read low 1.01 | locus YJR043C, strain POL32, active compounds read low 0.996 | [4] 0.932 | locus YJR075W, strain HOC1, active compounds read low 1.01 | locus YKL009W, strain mrt4, active compounds read low 0.963 | locus YKL160W, strain elf1, active compounds read low 1.03 | locus YKL190W, strain CNB1, active compounds read low 1.03 | locus YKR001C, strain vps1, active compounds read low 0.976 | locus YKR026C, strain gcn3, active compounds read low 1.01 | locus YKR091W, strain srl3, active compounds read low 1 | locus YLL001W, strain dnm1, active compounds read low 1.03 | locus YLL026W, active compounds read low 1 | locus YLL041C, strain sdh2, active compounds read low 1 | locus YLR027C, strain aat2, active compounds read low 1 | locus YLR039C, strain RIC1, active compounds read low 1.02 | locus YLR058C, strain SHM2, active compounds read low 1.01 | locus YLR102C, strain apc9, active compounds read low 0.991 | [5] 0.999 | locus YLR221C, strain rsa3, active compounds read low 1.03 | locus YLR258W, strain gsy2, active compounds read low 0.996 | locus YLR262C, strain YPT6 (second series), active compounds read low 1 | locus YLR262C, strain YPT6, active compounds read low 1.08 | locus YLR268W, strain sec22, active compounds read low 0.964 | locus YLR320W, strain mms22, active compounds read low 1.04 | locus YLR330W, strain CHS5, active compounds read low 1 | locus YLR342W, strain FKS1 (second series), active compounds read low 0.998 | locus YLR342W, strain FKS1, active compounds read low 0.986 | locus YLR357W, strain rsc2, active compounds read low 1.01 | locus YLR370C, strain arc18, active compounds read low 1.02 | locus YLR371W, strain rom2, active compounds read low 0.985 | locus YLR384C, strain iki3, active compounds read low 1.01 | locus YLR418C, strain cdc73, active compounds read low 1.01 | locus YML016C, strain PPZ1, active compounds read low 0.985 | locus YML032C, strain rad52, active compounds read low 1.02 | locus YML120C, strain ndi1, active compounds read low 1 | locus YML124C, strain tub3, active compounds read low 0.994 | locus YMR058W, strain fet3, active compounds read low 1.02 | locus YMR078C, strain ctf18, active compounds read low 0.973 | locus YMR125W, strain sto1, active compounds read low 1.01 | locus YMR129W, active compounds read low 1 | locus YMR205C, strain PFK2, active compounds read low 1.03 | locus YMR223W, strain ubp8, active compounds read low 1 | locus YMR231W, strain pep5, active compounds read low 1.01 | locus YMR307W, strain GAS1, active compounds read low 1.09 | locus YNL067W, strain RPL9B, active compounds read low 1 | locus YNL071W, strain lat1, active compounds read low 1.01 | [6] 0.939 | locus YNL209W, strain ssb2, active compounds read low 1.01 | locus YNL233W, strain BNI4, active compounds read low 0.999 | locus YNL248C, strain rpa49, active compounds read low 1 | locus YNL250W, strain rad50, active compounds read low 0.978 | locus YNL271C, strain bni1, active compounds read low 0.976 | locus YNL298W, strain CLA4, active compounds read low 1.01 | locus YNL307C, strain MCK1, active compounds read low 0.988 | locus YNL322C, strain KRE1 (second series), active compounds read low 1.01 | locus YNR049C, strain mso1, active compounds read low 1.01 | locus YNR052C, strain pop2, active compounds read low 0.998 | locus YOL012C, strain htz1 0.862 | locus YOL147C, strain pex11, active compounds read low 0.992 | locus YOR001W, strain rrp6, active compounds read low 0.98 | locus YOR061W, strain CKA2, active compounds read low 0.994 | locus YOR069W, strain VPS5, active compounds read low 0.99 | locus YOR070C, strain gyp1, active compounds read low 1.01 | locus YOR080W, strain dia2, active compounds read low 1.01 | locus YOR083W, strain WHI5, active compounds read low 1.03 | locus YOR106W, strain vam3, active compounds read low 1.02 | locus YOR136W, strain idh2, active compounds read low 0.979 | locus YOR144C, strain elg1, active compounds read low 0.997 | locus YOR184W, strain ser1, active compounds read low 0.98 | [7] 0.995 | locus YOR265W, strain rbl2, active compounds read low 1.02 | locus YOR270C, strain vph1, active compounds read low 1.04 | locus YOR290C, strain snf2, active compounds read low 1 | locus YOR316C, strain cot1, active compounds read low 0.999 | locus YPL051W, strain arl3, active compounds read low 1.02 | locus YPL078C, strain atp4, active compounds read low 1.01 | locus YPL106C, strain sse1, active compounds read low 1 | locus YPL240C, strain hsp82, active compounds read low 1 | [8] 0.972 | locus YPR119W, strain clb2, active compounds read low 0.993 | locus YPR141C, strain kar3, active compounds read low 0.984 | locus YPR163C, strain tif3, active compounds read low 1 | locus YPR167C, strain met16, active compounds read low 1.01 | strain wtn01, active compounds read low 0.946
active: locus YKL068W, active compounds read low 1.09 [resistant]

C=C(C)[C@@H]1CC[C@]2(C)CC[C@]3(C)[C@@H](CCC4[C@@]5(C)CC[C@H](O)C(C)(C)C5CC[C@]43C)C12 (some centres not stated)
inactive: [1] 1 | [2] 0.978 | [3] 0.993 | [4] 0.944 | [5] 0.992 | [6] 0.923 | [7] 0.99 | [8] 0.994
